The record followed here is PubChem BioAssay.

Experiment [1] can be described thus: Wnt pathway potentiators raising nuclear beta-catenin – imaging, WNT3A-conditioned medium, mouse C2C12, NPC library, primary screen (AID 1117326; in the data active = nuclear beta-catenin stimulation mostly above about 4.2%, no sharp cut-off; inactive = mostly below about 10%). The note with it: stronger effect = higher value.
Experiment [2] in a line: stimulators of insulin release from INS-1E, primary screen, cell-based, 5 mM glucose, NPC library (AID 1117329;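 active = compound raises insulin release from rat beta cells at 5 mM glucose, no numeric limit stated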). The note with it: rat INS-1E insulin secretion, at 10 µM, stronger effect = higher value.
The nature of experiment [3]: growth inhibition of GSK3B-pretreated HCT116 cells – cell-based, CellTiter-Glo, 0.2 to 20 µM (AID 1117336;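 active = compounds lowering colon cancer cell viability after pretreatment blocking the GSK3B kinase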). Particulars: HCT116 viability after GSK3B inhibitor, at 20 µM, stronger effect = higher value.
Experiment [4] is described as follows: inhibition of endothelial tube formation, primary screen, imaging, VEGF stimulated, CD31 staining, tube area, NPC library (AID 1117340;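 active = compound that reduces growth-factor-driven endothelial tube area in a mixed cell culture, no cutoff stated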). Particulars: VEGF-stimulated ADSC/ECFC co-culture, at 10 µM, stronger effect = higher value.
The nature of experiment [5]: GLP1 release stimulators, primary, NCI-H716, NPC library (AID 1117341;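 active = compound raises GLP1 secretion from the human gut endocrine cells, with no numeric limit stated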). The note with it: NCI-H716 cells, at 10 µM, stronger effect = higher value.
A short description of experiment [6]: HCT116 colon cancer cell growth inhibition, primary screen, CellTiter-Glo luminescence, NPC library (AID 1117342;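 active = compounds that lower survival of HCT116 colon cancer cells in the luminescence readout, no numeric limit stated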). Particulars: at 20 µM (top of the series).
The nature of experiment [7]: reduced SW480 viability measured with CellTiter-Glo, NPC library, primary (AID 1117343;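 active = compounds that lower viability of the colon cancer cells in the luminescence readout, with no numeric limit stated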). Particulars: CellTiter-Glo luminescence; at 20 µM (top of the series) unless noted. (Cellular ATP, detected with luciferase, serves as a proxy for viable cell number.)
Experiment [8] is described as follows: NPC library primary testing for decreased DLD-1 cell viability via CellTiter-Glo (AID 1117346;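 active = compounds that lower survival of DLD-1 colon cancer cells in the luminescence readout, no cutoff given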). Particulars: DLD-1 viability, CellTiter-Glo luminescence; at 20 µM (top of the series).
Experiment [9] is described as follows: viability loss in pontine glioma line – cell-based, JHH-DIPG-1, MIPE4.0, CellTiter-Glo, qHTS, dose response (AID 1347062; cut-off not given, nearly all actives have AC50 up to about 27 µM;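 for AC50: cells exposed to compound for two days before readout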). Particulars: JHH-DIPG-1 viability, CellTiter-Glo ATP luminescence.
Experiment [10] can be described thus: viability loss in pontine glioma line – cell-based, SU-DIPG-IV, MIPE4.0, CellTiter-Glo, qHTS, dose response (AID 1347063; cut-off not given, nearly all actives have AC50 up to about 30 µM;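 note: compound exposure lasted 48 hours before the viability readout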). The note with it: CellTiter-Glo ATP luminescence.
Experiment [11] can be described thus: viability loss in pontine glioma line – cell-based, SU-DIPG-XXV, MIPE5.0, CellTiter-Glo, qHTS, dose response (AID 1347065).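 Note: cells exposed to compound for 48 hours before ATP readout.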 Particulars: CellTiter-Glo ATP luminescence.
Experiment [12] in a line: growth inhibition of DIPG cells – cell-based, MIPE4.0 library, CellTiter-Glo luminescence, qHTS (AID 1347066; cut-off not given, nearly all actives have AC50 up to about 30 µM;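 note: cells exposed to compound for 48 hours before readout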). The note with it: SU-DIPG-VI viability, CellTiter-Glo ATP luminescence.
A short description of experiment [13]: JHH-DIPG-1 glioma cell viability, MIPE5.0 library, CellTiter-Glo luminescence, qHTS (AID 1347067).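 Note: cells exposed to compound for 48 hours before readout.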 The note with it: JHH-DIPG-1 glioma viability, CellTiter-Glo ATP luminescence.
A short description of experiment [14]: growth inhibition of DIPG cells – cell-based, MIPE5.0 library, qHTS (AID 1347068; cut-off not given, nearly all actives have IC50 up to about 30 µM;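 for IC50: cells exposed to compound for 48 hours before viability readout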). Particulars: SU-DIPG-XXV viability. Background: Quantitative high-throughput screening tests each substance at several concentrations.
Experiment [15] can be described thus: viability loss with induced miR-34 in A549 – imaging, A549 dox-inducible miR-34, nuclei and caspase counts, primary screen (AID 1347080;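 active = compounds whose cell count with miR-34 switched on is under 0.7 times the count with it off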). Particulars: A549 miR-34 inducible, Hoechst nuclei count, 48 h.
The nature of experiment [16]: blockers of cellular phospholipid synthesis – cell-based, LOPAC library, screen 4, primary screen (AID 1347384; call rule not given here). Particulars: animal cells, phospholipid biosynthesis inhibition screen; at 10 µM.
Experiment [17] is described as follows: MELAS cybrid and Rieske KO viability enhancers – cell-based, MELAS cybrids, Rieske KO mouse fibroblasts, CellTiter-Glo, primary screen (AID 1508586;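 active = mean z-score across replicates of 1.96 or higher in either the MELAS or the Rieske mutant cell line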;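 note: z relative to plate mean and SD of compound and empty wells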). The note with it: low glucose.
Experiment [18] in a line: galactose survival enhancers in mitochondrial complex I cybrids – cell-based, galactose medium, ATP luminescence, primary screen (AID 1645843;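 active = z-score of at least 1.8 in each of two replicates, scored against plate mean and spread of sample wells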;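 note: positive z means more ATP and so rescue of galactose-driven cybrid death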). Particulars: complex I mutant cybrid cells, 72 h, stronger effect = higher value.
The nature of experiment [19]: P. berghei load reduction in hepatocytes – cell-based, HepG2, luciferase luminescence, HepG2 viability, primary screen (AID 624349; in the data active = parasite load remaining mostly below about 12%, no sharp cut-off; inactive = mostly above about 10%;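 note: 100% = mean of DMSO negative control wells on the same plate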). The note with it: P. berghei liver stage in HepG2, luciferase luminescence, concentration not given here; parasite load remaining: stronger effect = lower value; viability: measured here: HepG2 viability without parasites.
Setting [20] is: stronger effect = lower value, cell number ratio, induced over uninduced.
The mark [21] stands for this setting: measured here: relative caspase fold change +Dox/-Dox.
Where [22] appears, read: measured here: total cells with miR-34 induction, stronger effect = lower value.
The mark [23] stands for this setting: measured here: total cells without miR-34 induction.
[24] abbreviates: MELAS cybrid survival, CellTiter-Glo 48 h, stronger effect = higher value.
Where [25] appears, read: Rieske KO mouse fibroblast survival, CellTiter-Glo 72 h.

Molecules are shown by their SMILES. “And” between values parts separate entries of the source, which are not always exact repeats. Equal entries are not always repeated. Inconclusive results are not listed. The source made the active and inactive calls. Unless noted, no cut-off is given here; in the data, nearly all actives have AC50 up to about 26 µM.

As to `COc1ccc2cccc(CCNC(C)=O)c2c1`, the nuclear beta-catenin stimulation is 1.6% (inactive) in [1] (at 10 µM) and -1% in experiment [1] (stimulation, at 2 µM). For the same molecule, in [2], the insulin secretion stimulation was -1.5% (inactive). Further, in experiment [3], the viability decrease is 2.7% (inactive). Besides, the tube area decrease in experiment [4] is 1% (inactive). Besides, the GLP1 secretion stimulation in experiment [5] was -0.3% (inactive). Also, the inhibition of viability in experiment [6] is 3.7% (inactive). Also, the results for the viability decrease (inhibition) in [7] and in [8] were -8.5% (inactive) and 3.3% (inactive), respectively. Further, the molecule was called inactive in [9], in [10], in experiment [11], in experiment [12], in experiment [13] and in experiment [14]. Besides, the outcome in experiment [16] was inactive. Besides, the fold change in experiment [15] (setting [20]) was 0.904 (inactive) and 0.982 (inactive) and 0.944 (inactive); in experiment [15] (setting [21]) it was 0.381 and 0.908 and 0.855. For the same molecule, the cell count is 8590 and 5820 and 7020 in experiment [15] (setting [22]); 9510 and 5930 and 7430 in experiment [15] (setting [23]). The z-score in experiment [17] (setting [24]) is 0.556 (inactive) and -0.393 (inactive); in experiment [17] (setting [25]), 0.28 and -0.0702; in [18], 0.205 (inactive).
Regarding `COC(c1ccccc1)(c1ccccc1)[C@H](Oc1nc(C)cc(C)n1)C(=O)O`, the nuclear beta-catenin stimulation in experiment [1] (at 10 µM) is -1.5% (inactive); in experiment [1] (stimulation, at 2 µM), 0%. Further, the insulin secretion stimulation in experiment [2] was 4.3% (inactive). Moreover, the viability decrease in experiment [3] is -12.3% (inactive). Also, in experiment [4], the tube area decrease is 10.8% (inactive). Also, the GLP1 secretion stimulation in [5] is -5.9% (inactive). Besides, in [6], the inhibition of viability was 6.7% (inactive). Besides, the viability decrease (inhibition) in experiment [7] is 9.7% (inactive); in experiment [8], -0.4% (inactive). Also, the call in [9], in experiment [10], in experiment [11], in experiment [12], in [13] and in experiment [14] was inactive.
Broadly, the viability is the share of living cells, or the viability signal relative to a control. In general, AC50 refers to the midpoint of the concentration-response curve, whichever way the signal moves. The IC50 is the concentration needed to halve the response being measured. Consider `CCC1=C[C@@H]2CN(C1)Cc1c([nH]c3ccccc13)[C@@](C(=O)OC)(c1cc3c(cc1OC)N(C)[C@H]1[C@@](O)(C(=O)OC)[C@H](OC(C)=O)[C@]4(CC)C=CCN5CC[C@]31[C@@H]54)C2`, for which, in [19], the parasite load remaining is 30.5% (inactive). Also, the viability in [19] amounted to 85%. In addition, the nuclear beta-catenin stimulation was 60.8% (active) in [1] (at 10 µM) and 72.7% in [1] (stimulation, at 2 µM). Besides, the insulin secretion stimulation in experiment [2] was 2.25% (inactive). The viability decrease in experiment [3] was 103% (active). The tube area decrease in [4] was 106% (active). For the same molecule, the GLP1 secretion stimulation in [5] is 2.5% (inactive). Further, in experiment [6], the inhibition of viability was 94.3% (active). The viability decrease (inhibition) is 91.4% (active) in experiment [7] and 76.7% (active) in [8]. Besides, the half-maximal activity concentration (AC50) is 0.0132 µM (active) in [9], 0.204 µM (active) in [11] and 0.144 µM (active) in experiment [13]. Also, in experiment [14], the half-inhibitory concentration (IC50) was 1.15 µM (active). Also, the fold change in [15] (setting [20]) was 0.917 (inactive); in [15] (setting [21]) it was 1.02. Moreover, the results for the cell count in experiment [15] (setting [22]) and in [15] (setting [23]) were 1860 and 2030, respectively. Moreover, the z-score in experiment [17] (setting [24]) was -2.16 (inactive); in experiment [17] (setting [25]), 1.89; in [18] it was -2.04 (inactive).
On to `CC(C(=O)O)c1ccc2c(c1)CC(=O)c1ccccc1S2` (configuration not stated), for which the nuclear beta-catenin stimulation was -0.5% (inactive) in [1] (at 10 µM) and -1.2% in experiment [1] (stimulation, at 2 µM). In addition, in experiment [2], the insulin secretion stimulation is 5.5% (inactive). The viability decrease in experiment [3] was -7.1% (inactive). Further, the tube area decrease in experiment [4] is 2.5% (inactive). For the same molecule, the GLP1 secretion stimulation in experiment [5] is -2% (inactive). For the same molecule, the inhibition of viability in experiment [6] is -2.7% (inactive). The values for the viability decrease (inhibition) in experiment [7] and in experiment [8] were 21.1% (inactive) and 7.9% (inactive), respectively. Also, the molecule was classed as inactive in [11] and in experiment [14]. Besides, the fold change in experiment [15] (setting [20]) was 0.901 (inactive); in [15] (setting [21]), 0.594. The figures for the cell count in [15] (setting [22]) and in [15] (setting [23]) were 9750 and 10800, respectively. Moreover, the values for the z-score in experiment [17] (setting [24]) and in experiment [17] (setting [25]) were -0.314 (inactive) and 0.988, respectively.
In the case of `C=CC(=O)Nc1cc2c(Nc3ccc(F)c(Cl)c3)ncnc2cc1OCCCN1CCOCC1`, the nuclear beta-catenin stimulation is 45.9% (active) in experiment [1] (at 10 µM) and 9.2% in [1] (stimulation, at 2 µM). For the same molecule, in experiment [2], the insulin secretion stimulation is 1.6% (inactive). Further, in experiment [3], the viability decrease is 108% (active). For the same molecule, the tube area decrease in [4] was 43.3% (active). In addition, in experiment [5], the GLP1 secretion stimulation was 2.8% (inactive). Besides, the inhibition of viability in experiment [6] is 112% (active). Also, the results for the viability decrease (inhibition) in [7] and in [8] were 130% (active) and 101% (active), respectively. The half-maximal activity concentration (AC50) in experiment [9] was 18.7 µM (active); in experiment [10] it was 5.9 µM (active); in experiment [11] it was 6.61 µM (active); in experiment [12] it was 14.8 µM (active); in [13] it was 9.34 µM (active). Moreover, the IC50 in experiment [14] was 5.25 µM (active).
